Results reported in PubChem BioAssay AID686915 (National Center for Advancing Translational Sciences (NCATS), 2013).
Values joined by “and” are separate entries in the source; they are usually repeats but may differ in a detail not shown here. Equal entries are not always repeated. Inconclusive results are not listed. Active and inactive are the calls of the source. Calls come from the whole dose curve; as a rule, active = well fitted inhibition curve with a large enough effect; inconclusive = small, poorly fitted or top-dose-only effect; inactive = no such curve, though single readings can be large or run the other way.

Assay: qHTS screen for inhibitors of ELG1-dependent DNA repair in human embryonic kidney (HEK293T) cells expressing luciferase-tagged ELG1: MMS Stimulated Assay for probe SAR
Conditions: HEK293T ELG1-luciferase reporter, 16 h; series mostly up to 46.1 µM; activity change, negative = inhibition: at the top concentration
Text: Cancer cells divide rapidly compared to normal cells in the body. During cell division, cancer cells need to duplicate their genome by DNA replication. The failure of genome duplication leads to cancer cells' death. Therefore, inhibitors of DNA replication could specifically kill cancer cells. Based on this concept, many chemotherapeutic agents were developed and have been used to treat cancer patients. However, there are a limited number of agents available in the clinical setting, and some of those that do exist have low efficacy and severe side effects. Therefore, if we can find the compounds that effectively block DNA replication either by directly damaging DNA or by inhibiting other cellular mechanisms, the options for cancer treatment will be broadened. With this in mind, we developed a quantitative high-throughput ELG1-luciferase reporter gene assay. Small molecules that specifically block ELG1 function in response to DNA damage can be identified by monitoring the suppression of luciferase activity. Since ELG1 defines a pathway for repairing DNA damage, agents blocking ELG1 function can be used to sensitize cancer cells to chemotherapeutic agents whose mechanism of action involves the induction of DNA damage. NIH Molecular Libraries Probe Production Network [MLPCN] NIH Chemical Genomics Center [NCGC] MLPCN Grant: R03 MH092164 Assay Provider: Kyungjae Myung, NHGRI, NIH
ELG1-luc HEK293T cells will be seeded in 1536-well plates at a density of 2,000 cells / well. Approximately 5 hours after plating, compounds will be added to the plate by pin tool transfer and MMS will be added by FRD dispenser (final concentration of MMS = 10 µM). 16 hours following the addition of the compounds, luciferase activity will be measured using Amplight reagent.

| SMILES | activity change, negative = inhibition | Potency |
| --- | --- | --- |
| COc1cc(-c2nc(Nc3ccc(F)c(F)c3)c3ccccc3n2)ccn1 | 17.9% (inactive) | – |
| CCOC(=O)c1ccc2c(c1)c(C(C)=O)c(C)n2-c1ccc(OC)cc1 | 10.6% (inactive) | – |
| Fc1ccc(Nc2nc(-c3ccnc(N4CCCCC4)c3)nc3ccccc23)cc1F | -17% (inactive) | – |
| Fc1cc(Nc2nc(-c3ccncc3)nc3ccccc23)ccc1-c1ccncc1 | 16.6% (inactive) | – |
| N#Cc1cc(-c2nc(Nc3ccc(F)c(F)c3)c3ccccc3n2)ccn1 | -37% (inactive) | – |
| Fc1cccc(-c2ccc(Nc3nc(-c4ccncc4)nc4ccccc34)cc2F)c1 | 8.75% (inactive) | – |
| Fc1ccc(-c2ccc(Nc3nc(-c4ccncc4)nc4ccccc34)cc2F)c(Cl)c1 | – | 11.8 µM (active) |
| Fc1cc(-c2nc(Nc3ccc(F)c(F)c3)c3ccccc3n2)ccn1 | -19.4% (inactive) | – |
| COc1ccc(-c2nc(Nc3ccc(F)c(F)c3)c3ccccc3n2)cc1 | 10.2% (inactive) | – |
| CSc1ccccc1-c1ccc(Nc2nc(-c3ccncc3)nc3ccccc23)cc1F | – | 18.7 µM (active) |
| Cc1nc2ccc(Nc3nc(-c4ccncc4)nc4ccccc34)cc2s1 | 10.6% (inactive) | – |
| COc1ccc(-n2c(C)c(C(C)=O)c3ccccc32)cc1 | – | 7.43 µM (active) and 6.62 µM (active) |
| N#Cc1cnccc1-c1nc(Nc2ccc(F)c(F)c2)c2ccccc2n1 | – | 5.26 µM (active) |
| COc1cc(Nc2nc(-c3ccncc3)nc3ccccc23)ccc1N1CCN(C)CC1 | 7.99% (inactive) | – |
| CN1CCN(c2cc(-c3nc(Nc4ccc(F)c(F)c4)c4ccccc4n3)ccn2)CC1 | – | 23.5 µM (active) |
| Cc1ccc(Nc2nc(-c3ccncc3)nc3ccccc23)cc1F | -27.9% (inactive) | – |
| Fc1cc(Nc2nc(-c3ccncc3)nc3ccccc23)ccc1-c1cccnc1 | 8.42% (inactive) | – |
| Fc1cc(Nc2nc(-c3ccncc3)nc3ccccc23)ccc1-c1cn[nH]c1 | -11.2% (inactive) | – |
| CN1CCN(c2ccc(Nc3nc(-c4ccncc4)nc4ccccc34)cc2F)CC1 | -13.1% (inactive) | – |
| Fc1ccc(Nc2nc(-c3ccncc3)nc3ccccc23)cc1F | -12.5% (inactive) | – |

| SMILES | activity change, negative = inhibition | Potency |
| --- | --- | --- |
| Fc1cc(Nc2nc(-c3ccncc3)nc3ccccc23)ccc1-c1ccnc(C(F)(F)F)c1 | -2.36% (inactive) | – |
| Fc1cc(Nc2nc(-c3ccncc3)nc3ccccc23)ccc1-c1cc(F)c(F)c(F)c1 | 2.36% (inactive) | – |
| Fc1cc(Nc2nc(-c3ccncc3)nc3ccccc23)ccc1-c1cccc(OC(F)(F)F)c1 | – | 23.5 µM (active) |
| Fc1cc(Nc2nc(-c3ccncc3)nc3ccccc23)ccc1-c1cncnc1 | 6.48% (inactive) | – |
| COc1cnccc1-c1nc(Nc2ccc(F)c(F)c2)c2ccccc2n1 | – | 13.2 µM (active) |
| Fc1cc(Nc2nc(-c3ccncc3)nc3ccccc23)ccc1N1CCCCC1 | – | 18.7 µM (active) |
| Fc1ccccc1-c1ccc(Nc2nc(-c3ccncc3)nc3ccccc23)cc1F | – | 16.6 µM (active) |
| COc1ccc(-c2ccc(Nc3nc(-c4ccncc4)nc4ccccc34)cc2F)cc1F | 3.92% (inactive) | – |
| COc1cc(Nc2nc(-c3ccncc3)nc3ccccc23)ccc1NS(C)(=O)=O | -8.84% (inactive) | – |
| Fc1cc(Nc2nc(-c3ccncc3)nc3ccccc23)ccc1OCC(F)(F)F | -19.7% (inactive) | – |
| c1ccc2c(Nc3ccn[nH]3)nc(-c3ccncc3)nc2c1 | – | 4.69 µM (active) |
| Cc1cc(-c2nc(Nc3ccc(F)c(F)c3)c3ccccc3n2)ccn1 | 14.4% (inactive) | – |
| Fc1cc(Nc2nc(-c3ccncc3)nc3ccccc23)ccc1N1CCNCC1 | -12% (inactive) | – |
| Fc1cc(Nc2nc(-c3ccncc3)nc3ccccc23)ccc1-c1cccc(OC(F)F)c1 | 7.46% (inactive) | – |
| COc1cc(Nc2nc(-c3ccncc3)nc3ccccc23)ccc1F | – | 23.5 µM (active) and 20.9 µM (active) |
| Cc1cc(-c2nc(Nc3ccc(F)c(F)c3)c3ccccc3n2)cc(C)n1 | 10.5% (inactive) | – |
| Fc1ccc(-c2nc(-c3ccncc3)nc3ccccc23)cc1F | 5.29% (inactive) | – |
| COc1cc(-c2nc(Nc3ccc(F)c(F)c3)c3ccccc3n2)c(F)cn1 | – | 8.33 µM (active) |
| Fc1cc(Nc2nc(-c3ccncc3)nc3ccccc23)ccc1-c1ccc(F)c(F)c1F | 13% (inactive) | – |
| Cc1noc(C)c1-c1ccc(Nc2nc(-c3ccncc3)nc3ccccc23)cc1F | – | 18.7 µM (active) |
